Results with a measured potency or affinity are listed apart. Unmarked numbers belong to inactive results. The rule behind the calls is not given here.
Test: Vero cell cytotoxicity, cytotoxicity control for M. tuberculosis inhibitor project, purified and synthesized samples, set 3 (AID 504684)
Conditions: series mostly up to 100 µM; viability: at the top concentration

SMILES	viability [%]
CCOC(=O)CSc1nc(C)c(C)c(=O)[nH]1	100
COc1cc(NC(=O)C/C(C)=N/NC(=O)c2ccccn2)c(OC)cc1Cl	98.9
COC(=O)C(C)Oc1ccc(Cc2ncc(C(F)(F)F)cc2Cl)cc1 (stereo not drawn)	83.6
COC(=O)C(C)Oc1ccc(-c2nccc(-c3ccccn3)n2)cc1 (stereo not drawn)	82
Cc1nc(SCC(N)=O)[nH]c(=O)c1C	93.2
CCSc1nc(C)c(C)c(=O)[nH]1	101
CCOC(=O)COn1c2c(c3c4no[n+]([O-])c4ccc31)CCCC2	93.2
CCOC1OC(=O)C(Cl)=C1Nc1ccccc1C (stereo not drawn)	85
CCOC(=O)COc1ccc(/C=C2\NC(=S)N(CC)C2=O)cc1	86.3
O=C(CSc1ccccn1)NC1CCCCC1	80.4
O=C(CSc1nccc(=O)[nH]1)Nc1ccc(N2CCOCC2)cc1	103
Cc1ccc(NC(=O)COC(=O)CCc2c[nH]c3ccccc23)cc1[N+](=O)[O-]	79.8
Cc1nc(SCC(=O)NC2CCCCC2)[nH]c(=O)c1C	84.1
O=C(CSc1nc2ccccc2c(=O)[nH]1)NC1CCCCC1	94
O=C(CSc1nc(O)cc(=O)[nH]1)Nc1ccccc1	91.6
Cc1cc(=O)[nH]c(SCC(=O)Nc2ccccc2)n1	87.8
O=C(CSc1ncccn1)NC1CCCCC1	80.4
COC(=O)C1CC(=O)N(c2ccc(OCc3ccccc3Cl)cc2)C1 (stereo not drawn)	79.3
CC(=NCc1ccc2c(c1)OCO2)C1=C(O)c2ccccc2C1=O	89.5
Cc1cc(=O)[nH]c(=S)[nH]1	94.2
Cc1c[nH]c(=S)[nH]c1=O	80.5
Cc1[nH]c(=S)[nH]c(=O)c1C	92.6
CC[N+](C)(CC)CCCCOc1ccc2c(c1)C(=O)c1cc(OCCCC[N+](C)(CC)CC)ccc1-2	87.1

Reference: PubChem BioAssay AID504684 (Southern Research Specialized Biocontainment Screening …, 2011)
